# Reference: PubChem BioAssay AID1508649 (National Center for Advancing Translational Sciences (NCATS), 2021)
# About 830 (1.9%) of roughly 43,000 compounds were called active. Another 30% or so got no clear call; they are omitted. Rule for the calls: active = clear falling dose curves in both reporters; inconclusive = both reporters move, but less clearly or upward; inactive = either reporter flat; the % is the NLuc reporter signal. The list comes from a sample in which actives are over-represented; it also holds similar structures and randomly drawn compounds. A call without a number means that no potency is given here.
# Test: Cell-based coincidence reporter assay to measure PMP22 gene transcription in S16 Pmp22-F2sN cells - Primary screen
# Settings: S16 Pmp22-F2sN Schwann cells (luciferase reporters placed in the Pmp22 gene), FLuc/NLuc coincidence luminescence, 24 h; series mostly up to 57.5 µM
# Text: Assay Provider: Jim Inglese Ph.D. National Center for Advancing Translational Science, National Institutes of Health, Rockville, MD CMT is a heterogeneous group of neurological disorders that affect approximately 1 in 2,500 people. In particular, the most common form of CMT, CMT1A is genetically linked to the duplication of the PMP22 gene which leads to Schwann cell overexpression, thus manifesting itself as a typical case of dose-sensitive diseases. To identify small molecule compounds that can mediate the expression of PMP22 we developed a phenotypic assay screening strategy by utilizing genome editing techniques to construct Schwann cell lines containing novel reporter technology to monitor the transcriptional or translational regulation of PMP22. For high sensitivity we use a bioluminescent reporter system embedded in the 3' UTR of the PMP22 gene (S16(c9) Pmp22-F2sN) to identify compounds that inhibit gene expression. […] We can further discriminate the effect of all transcriptionally active molecules on PMP22 translation or stability with an assay that incorporates a short NLuc peptide (HiBiT) at the C-terminus of expressed PMP22 (S16(f8) PMP22-HiBiT) allowing alpha complementation and luminescence detection of membrane-associated PMP22 protein. These assays were screened against the NCATS Sytravon Library Collection. Miniaturization of these assays to 1536-well plate format for quantitative high throughput screening (qHTS) yielded rich data sets immediately from the qHTS assay (S16(c9) Pmp22-F2sN), when compared with data from a cell viability assay (Cell TiterGlo) to identify compounds that decreased the output signals through cellular toxicity to streamline the selection process of actives for subsequent characterization using the HiBiT assay (S16(f8) PMP22-HiBiT).
# Cell-based coincidence reporter assay to measure PMP22 gene transcription in S16 Pmp22-F2sN cells PROTOCOL TABLE (format as described by Inglese J, Shamu CE and Guy RK. 2007) SEQUENCE No. (e.g., 1, 2, 3, etc.); […] (e.g., Cells, Incubation, Reagent, etc.); VALUE and DESCRIPTION. 1. Cells. Add 500-1,000 cells in 4 uL in growth media (DMEM High Glucose, No Phenol Red media + 10% heat-inactivated FBS + 1% Pen/Strep supplemented media) per well into Greiner 1536-well white/solid bottom high base, TC-treated plates. 2. Compounds. Library compounds and controls added at 23nL per well, transferred by Pin Tool. 3. Incubation. Incubate plates at 37C, 5% CO2, 95% RH for 24 h. 4. Reagent. Add 3.5uL Nano-Glo Dual-Luciferase Reporter Assay System reagent 1: Lysis and FLuc reagent per well of Greiner 1536-well plates. 5. Incubation. Incubate plates at room temperature for 10 min., protect from light. 6. Detector. FLuc luminescence measured using CCD-based camera (Viewlux). 7. Reagent. Add 3.5uL Nano-Glo Dual-Luciferase Reporter Assay System reagent 2: Stop&Glo reagent per well of Greiner 1536-well plates. 8. Incubation. Incubate plates at room temperature for 10 min., protect from light. 9. Detector. NLuc luminescence measured using CCD-based camera (Viewlux). NOTES (numbers refer to Sequence numbers above; values are from representative experiments) 6. Luminescence Read #1 (FLuc): Clear filter; Exposure = 10 sec, Gain = High, Speed = Slow, Binning = 2X 9. Luminescence Read #2 (NLuc): Clear filter; Exposure = 1 sec, Gain = High, Speed = Slow, Binning = 2X REFERENCES: 1. Inglese J, Shamu CE and Guy RK, Reporting data from high throughput screening of small molecule libraries, Nature Chemical Biology, 2007, 3(8): 438-441. doi.org/10.1038/nchembio0807-438 2. Yasgar A, Shinn P, Jadhav A, Auld DS, Michael S, Zheng W, Austin CP, Inglese J and Simeonov A, Compound Management for Quantitative High-Throughput Screening. J. Assoc. Lab. Auto., 2008, 13: 79-89. doi: 10.1016/j.jala.2007.12.004
# Potency is the fitted concentration of half-maximal effect.
row,Structure (SMILES),Potency
1,COc1cc(NC(=O)c2nc3ccccc3nc2C)cc(OC)c1OC,inactive
2,CC(C)S(=O)(=O)c1oc(-c2ccc(F)cc2)nc1S(=O)(=O)c1ccc(F)cc1,2.05 µM (active)
3,CCOc1ccccc1NC(=O)Cn1nnc(C(=O)NCc2cccs2)c1N,0.401 µM (active)
4,COc1cc(OC)c(NC(=O)c2nc(-c3ccncc3)no2)cc1Cl,inactive
5,Cc1ccc(NC(=O)CN2c3ccccc3S(=O)(=O)c3ccccc32)cc1F,inactive
6,CCc1ccc(NC(=O)c2nn(-c3ccc(C)cc3)c(=O)n(C)c2=O)cc1,inactive
7,Cc1ccc(-n2c(=O)c3cccnc3n2CC(=O)NCc2ccc(F)cc2)cc1C,inactive
8,CCOC(=O)c1ccc(NC(=O)Cn2c(=O)n(-c3ccc(C)cc3)c(=O)c3c2cnn3C)cc1,inactive
9,CCC(=O)N1CCc2cc(Br)cc(S(=O)(=O)CCC(=O)N3CCN(c4ccc(F)cc4)CC3)c21,inactive
10,Cc1ccc(CCNC(=O)C2CCN(c3nnc(-n4cccc4CNc4ccc(C)cc4)s3)CC2)cc1,20 µM (active)
11,O=C(CN1C(=O)CCn2nc(-c3ccccc3)cc21)NCc1ccccc1,inactive
12,CCOC(=O)c1c(C)[nH]c(CCC(=O)NCCCN2CCN(c3cccc(Cl)c3)CC2)c1C,17.9 µM (active)
13,Cc1ccc(F)cc1NC(=O)CCSc1nc(-c2ccco2)cc(C(F)(F)F)n1,inactive
14,COc1ccc(CNC(=O)CSc2nc3ccccc3nc2Cc2ccccc2)cc1,inactive
15,Fc1ccc(-c2nc(Nc3cccc(Cl)c3)nc3c2COc2ccccc2-3)cc1,inactive
16,O=C(CSc1oc(-c2ccco2)nc1S(=O)(=O)c1ccc(Cl)cc1)c1ccccc1,inactive
17,CCS(=O)(=O)c1nc(S(=O)(=O)c2ccc(C)cc2)c(NCc2ccc(Cl)cc2)s1,inactive
18,CCOC(=O)C1=C(c2ccccc2)Nc2ncnn2C1c1ccc(Cl)cc1 (stereo not given),inactive
19,COc1ccc(-c2nn3c(=O)cc(CN4CCN(C(=O)c5ccc(OC)c(OC)c5)CC4)nc3s2)cc1,inactive
20,Cc1ccc(CNC(=O)CSc2c3c(nc4cc(Cl)ccc24)CCCC3)cc1,inactive

row,Structure (SMILES),Potency
1,COc1ccc(OC)c(NC(=O)C2CCN(S(=O)(=O)c3ccc(C)cc3)CC2)c1,inactive
2,CSc1oc(-c2cccs2)nc1S(=O)(=O)c1ccc(Br)cc1,inactive
3,Cc1ccc(C)c(N2CCN(C(=O)CCc3c(C)nc4c(c3C)c(=O)n(C)c(=O)n4C)CC2)c1,inactive
4,Cc1ccc(C2C=C(c3ccc(Cl)cc3)Nc3nc(NC(=O)CCC(=O)O)nn32)cc1 (stereo not given),inactive
5,Cc1ccc2nc(COc3ccc(NC(=O)COc4ccccc4F)cc3)cc(=O)n2c1,inactive
6,Cc1ccc(CCNC(=O)c2nnc(Cc3cccc(F)c3)o2)cc1,inactive
7,O=C(CCc1nc(CN2CCN(S(=O)(=O)c3ccc(F)cc3)CC2)no1)N1CCCCC1,inactive
8,CCOc1ccc(N(CC)C(=O)c2noc3c2COc2ccc(C)cc2-3)cc1,inactive
9,O=C(CCS(=O)(=O)c1ccccc1)N(Cc1cccnc1)c1nc2c(F)cccc2s1,10.6 µM (active)
10,O=C(CC1Oc2ccccc2NC1=O)NCc1ccc(F)cc1 (stereo not given),inactive
11,COc1ccccc1-c1cc2nc(C)c(CCC(=O)NC3CCCCC3)c(C)n2n1,inactive
12,CCS(=O)(=O)c1ncc(N(Cc2ccc(F)cc2)Cc2ccco2)c(C(=O)Nc2cc(C)ccc2C)n1,inactive
13,CC(=O)c1ccc(N2CCN(C3C(=O)c4ccccc4N3C(C)=O)CC2)cc1 (stereo not given),inactive
14,COc1ccc(/C=C/c2noc(-c3ccccc3O)n2)cc1OC,inactive
15,COc1cccc(CNC(=O)c2nnn(CC(=O)Nc3cc(Cl)ccc3C)c2N)c1,inactive
16,Cc1c(Cl)cccc1NC(=O)N1CCN(C(=O)c2nsc3ccccc23)CC1,inactive
17,Cc1cccc(C(=O)Nc2ccc(-c3nc4ncccc4o3)cc2C)c1,inactive
18,CCCn1c(=N)c(C(=O)NCc2ccccc2)cc2c(=O)n3cccc(C)c3nc21,2.24 µM (active)
19,COc1cc(OC)cc(-c2nc3nc(C)c(CCC(=O)Nc4ccc(C)cc4)c(C)n3n2)c1,inactive
20,COc1cc(C)ccc1OCCSc1nc2ccc(NC(=O)c3ccc(C)cc3)cc2s1,inactive

row,Structure (SMILES),Potency
1,CCOC(=O)C1CCN(C(=O)CSc2c3c(nc4ccc(Cl)cc24)CCCC3)CC1,18.9 µM (active)
2,CCc1ccccc1NC(=O)Cc1cn(C)c2ccccc12,inactive
3,CC1=Nc2cc(C(=O)NCc3ccc(C)cc3)ccc2Sc2ccc(Cl)cc21,inactive
4,CCOC(=O)c1c(C)[nH]c(C)c1S(=O)(=O)N(C)CC(=O)N1CCN(c2ccccc2)CC1,inactive
5,COc1cc(NC(=O)NCC2CCN(Cc3ccc(C)cc3)CC2)cc(OC)c1OC,inactive
6,COc1ccccc1-c1cc(C(F)(F)F)nc(S(=O)(=O)CCCC(=O)Nc2cc(C)ccc2O)n1,inactive
7,Cc1ccccc1CNC(=O)CSc1nnc(C)c2c(C)n(-c3ccccc3)nc12,16.8 µM (active)
8,COc1ccccc1-c1noc(-c2ccc(NCc3ccccc3)c([N+](=O)[O-])c2)n1,inactive
9,Cc1cc(C)nc(NS(=O)(=O)c2ccc(NC(=O)c3cc(=O)c4ccc(C)c(C)c4o3)cc2)n1,inactive
10,CC(=O)N1CCCc2cc(S(=O)(=O)N3CCCC(C(=O)N4CCN(c5cccc(Cl)c5)CC4)C3)ccc21 (stereo not given),10 µM (active)
11,COc1ccc(OC)c(CNC(=O)Cn2nc(C)c3c(C)n(-c4ccccc4)nc3c2=O)c1,inactive
12,Cc1ccc(-n2nc(C)c(C(=O)O)c2-n2cccc2)cc1,inactive
13,O=C(Cc1ccccc1)Nc1sc2c(c1C(=O)Nc1ccc(Br)cc1)CCC2,inactive
14,COc1cc(C(=O)N2CCC(c3ccncc3)CC2)cc(OC)c1OC,inactive
15,CCOC(=O)Cc1ccc(NC(=O)Nc2c[nH]c(=O)[nH]c2=O)cc1,inactive
16,COc1ccc(OC)c(CCNC(=O)CCCn2c(=O)c3cccn3c3cccnc32)c1,inactive
17,COc1ccccc1-c1cc(C(F)(F)F)nc(S(=O)(=O)CCCC(=O)Nc2ccc(F)cc2F)n1,11.3 µM (active)
18,COc1ccc(C2Sc3ccccc3NC3=C2C(=O)c2ccccc23)c(OC)c1OC (stereo not given),7.27 µM (active)
19,CCSc1ncc(Cl)c(C(=O)Nc2cc(C)ccc2C)n1,inactive
20,COc1ccc(NC(C)=O)cc1NC(=O)CN1CCN(c2ccc(F)cc2)CC1,inactive
